From PubChem BioAssay
Vaccinia mCherry – inhibitors of vaccinia virus infection (mCherry reporter signal) | Potency, µM (titrated, usually from 36.5 µM), inactives show top-dose activity change, negative = inhibition, hits mostly inhibitors | 310,000 compounds, 0.63% hits | Vaccinia virus mCherry reporter infection, fluorescence; calls by dose curve; tested in A549 cells; further: nearly all actives have a fitted effect of over 35% in size
AMA1 RON2 block – inhibitors of Plasmodium falciparum AMA1-RON2 interaction; AlphaScreen AMA1-biotinylated RON2 peptide binding; Potency, µM (top dose mostly 58.2 µM), without a hit: at the highest dose activity change, negative = inhibition, most hits filed as inhibitors; 360,000 compounds, 0.2% hits;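 further: 0% = vehicle wells and -100% = peptide control; nearly all actives have a fitted effect of over 45% in size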
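AMA1 (3D7) with his tag at 25 nM final met compounds first, then biotinylated RON2 peptide at 25 nM; detection used donor plus acceptor beads, 10 µg/mL apiece, read by AlphaScreen after 30 min at room temperature.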
Pf growth 96h – P. falciparum growth inhibition at 96 hour, primary screen for plastid delayed-death inhibitors; P. falciparum luciferase reporter growth, 96 h; Potency, µM (titrated, usually from 28.7 µM), for the others: at the highest dose activity change, negative = inhibition, hits mostly inhibitors; 320,000 compounds, 6.9% hits
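Parasite growth measured via integrated firefly luciferase reporter in P. falciparum. Infected erythrocytes at 2% hematocrit, 0.05% parasitemia final were treated 96 hours at 37 C under 5% CO2, and luminescence was read.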
Pf growth 48h – inhibits P. falciparum growth in the first generation, 48 h; Potency, µM (highest dose often 28.7 µM), without a hit: top-dose activity change, negative = inhibition, most hits filed as inhibitors; P. falciparum luciferase growth in erythrocytes, 48 h; 310,000 compounds, 5.9% hits; AID 504832
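A one-generation exposure of luciferase-tagged malaria parasites in RPMI 1640/Albumax erythrocyte culture, 37 C and 5% CO2. Inhibition is inferred from decreased luminescence after adding detection reagent.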
Vaccinia Venus – inhibitors of vaccinia virus (Venus reporter). Vaccinia virus Venus reporter expression, fluorescence. Potency, µM (top dose mostly 36.5 µM), for inactives: at the highest dose activity change, negative = inhibition, actives largely listed as inhibitors. 330,000 compounds, 0.46% hits. AID 720580; calls by dose curve; tested in A549 cells; further: nearly all actives have a fitted effect of over 30% in size
* hit, by the source's call; i = inactive; ? = inconclusive; / = no result given; [ ] = remark or other dose. Sampled rows, rich in hits. Any-hit rate of the full collection: about 8.7%. Unless noted, the call rests on the fitted dose curve; in most records, active means well fitted curve in the direction sought with a large enough effect; inconclusive means small, poorly fitted or top-dose-only effect, or another doubt; inactive means no such curve, though single readings can be large; an effect the other way counts as inactive or inconclusive. Unless noted, on the % scale 0 is the no-effect control and ±100 the full control effect; potency means the concentration at half of the fitted maximal effect.

SMILES | Vaccinia mCherry | AMA1 RON2 block | Pf growth 96h | Pf growth 48h | Vaccinia Venus
Cc1cccc(N2CCN(C(=O)CC(NC(=O)c3ccccc3Cl)c3ccccc3)CC2)c1C (stereo not drawn) | i | 7.1% | ? | ? | -21.9%
CNS(=O)(=O)c1cn(CC(=O)Nc2ccc(F)cc2F)cc1S(=O)(=O)NC | -12.7% | / | / | / | -4.6%
O=C(NCc1ccc(Cl)cc1)c1ccc(CNc2c(N3CCCC3)c(=O)c2=O)cc1 | / | 6.0% | ? | -16.4% | /
CCCCOCCCn1c(N)c(C(=O)OCCOC)c2nc3ccccc3nc21 | / | 2.3% | 10.4µM* | ? | -25.1%
Cc1cc(-c2csc(N)n2)c(C)n1C | / | 28.2µM* | 10.4µM* | / | -7.5%
O=c1[nH]c2ccccc2n1CCCSCCCn1c(=O)[nH]c2ccccc21 | / | -13.5% | 9.28µM* | ? | /
CCOc1cc(/C=N/NC(N)=S)cc(Br)c1OCc1ccccc1C | / | 31.6% | / | 13.1µM* | /
COc1cccc(NS(=O)(=O)c2ccc3c(c2)n(C)c(=O)n3C)c1 | -20.6% | / | / | / | -17.5%
Cc1cc(C)cc(Oc2ccc(N)cc2)c1 | -9.1% | -13.6% | 11.7µM* | 26.6% | -20.8%
Cc1ccccc1Sc1ccc([N+](=O)[O-])cn1 | / | -17.8% | / | / | /
O=C(OC(C(=O)Nc1ccc(Cl)cc1C(F)(F)F)c1ccccc1)c1c(Cl)cccc1Cl (stereo not drawn) | -14.6% | -1.2% | 0.0% | 11.7µM* | -10.4%
COc1ccc(Nc2ncnc3c2cnn3-c2ccc(C)cc2C)cc1 | -5.0% | / | / | / | 13.5%
Cc1ccc(-c2noc(CNC(=O)c3ccccc3)n2)cc1 | -7.4% | / | / | / | -15.1%
CCc1ccc(CNC(=O)CCN2C(=O)COc3ccccc32)cc1 | -6.3% | / | / | / | -2.8%
O/N=C(/C[n+]1csc2ccccc21)c1ccccc1 | -12.9% | / | / | / | -3.8%
Cc1cccc(C2c3[nH]c4ccccc4c3CCN2C(=O)c2nn(C)c(=O)c3ccccc23)n1 (stereo not drawn) | 3.4% | -23.6% | 8.28µM* | ? | -5.6%
CC(C)CNC(=O)C(=O)Nc1cc2c3c(c1)C(C)C(=O)N3CCC2 (stereo not drawn) | / | 4.6% | 14.7µM* | -23.8% | /
Cn1c(N2CCN(c3ccccn3)CC2)nc2c1c(=O)n(Cc1ccc(Cl)cc1)c(=O)n2C | / | 6.4% | / | 11.7µM* | -12.5%
Cc1cccc(C(=O)Nc2ccc(OCc3cc(=O)n4ccc(C)cc4n3)cc2)c1 | -8.2% | / | / | / | -8.3%
CN(CC(=O)Nc1ccccc1Cl)C(=O)c1ccc(-c2cccc(C(F)(F)F)c2)o1 | / | -10.4% | 0.415µM* | 2.08µM* | /
CCc1ccc(-c2cc(-c3n[nH]c(=S)n3CC)c3ccccc3n2)cc1 | / | / | 2.94µM* | ? | /
CCc1nnc2n1N=C(c1ccc(OC)cc1)CS2 | / | -4.6% | ? | -26.2% | /
COc1ccc(C(CNC(=O)c2oc3ccccc3c2C)N2CCCC2)cc1 (stereo not drawn) | ? | -3.9%[11.6 µM] | 9.28µM* | 9.28µM* | -23.0%
OCC1OC(n2cnc3c(Cl)ncnc32)C(O)C1O (stereo not drawn) | -23.8% | / | / | / | 13.1%
COc1ccc(C(CNC(=O)c2oc3c(Cl)cccc3c2C)N2CCCC2)cc1 (stereo not drawn) | ? | 5.3% | 10.4µM* | ? | -25.8%
SMILES | Vaccinia mCherry | AMA1 RON2 block | Pf growth 96h | Pf growth 48h | Vaccinia Venus
Cc1cccc(C)c1N(CC(=O)Nc1cc(Cl)ccc1Oc1ccccc1)S(C)(=O)=O | / | -2.4% | ? | 10.4µM* | ?
Cc1ccc(S(=O)(=O)n2nc(-c3ccccc3)nc2NCc2ccc(Cl)cc2)cc1 | 9.9% | / | / | / | 1.2%
COC(=O)C1=C(c2cccc(OCc3ccccc3)c2)C[C@@H]2CC[C@H]1N2C(=O)NCCOc1ccc(OC)cc1 | -26.6% | -22.1% | ? | 7.38µM* | ?
O=C(O)CCCC(=O)Nc1ccccc1SCCS(=O)(=O)c1ccc(Cl)cc1 | 20µM* | 10.1% | 29.7% | 16.4% | ?
N=c1c2c(n(Cc3cccc(Cl)c3)c3c1CCC3)CCCC2 | -21.4% | -4.3% | -106.8% | 0.262µM* | ?
c1ccc(N2CCN(CCCOc3ccc4c(c3)OCO4)CC2)cc1 | i | / | / | / | -16.2%
CCOc1nc(SCCOc2ccc(C)cc2)nc(N(C)C)n1 | -13.2% | 34.9% | ? | 9.28µM* | -12.9%
COC(=O)c1c(-c2cccc3ccccc23)csc1NC(=O)Cc1ccc(OC)c(OC)c1 | / | -9.8% | 2.62µM* | / | ?
CC1=NN(C(=O)c2csc(C)c2)C(O)(C(F)(F)F)C1 (stereo not drawn) | i | 64.9% | 3.4%[5.75 µM] | -0.4% | -16.1%
CCOc1ccccc1-n1c(SCC(=O)N(C(C)C)C(C)C)nnc1-c1cccnc1 | -7.9% | 0.3% | / | -26.6% | -1.5%
CCN1C(=O)[C@@H]2[C@@H](c3ccc(-c4ccc(F)cc4)c(OC)c3)N3CCCC[C@@]3(C(=O)OC)[C@@H]2C1=O | -8.8% | -12.0% | 7.38µM* | 10.4µM* | ?
Cc1ccc(Cn2ccsc2=NC(=O)COC(=O)c2ccc(NC(=O)CC#N)cc2)cc1 | -12.3% | 11.0% | 10.4µM* | 13.1µM* | -11.0%
COc1cccc(N2CCN(C(=O)CCc3nnc4ccc(N5CCOCC5)nn34)CC2)c1 | / | -0.2% | 11.7µM* | -3.3% | /
C=C(C)COc1ccc(-c2ncnc(C(F)(F)F)c2-c2ccc(OC)cc2)c(O)c1 | -14.4% | -5.4% | 0.928µM* | 1.65µM* | -12.0%
O=S(=O)(Cc1cc(NCc2ccccc2)nc(-c2ccncc2)n1)c1ccccc1 | 1.2% | 32.3% | ? | ? | -0.2%
CCOc1ccccc1NC(=O)C1CCN(S(=O)(=O)c2ccccc2)CC1 | 0.4% | / | / | / | 3.1%
COc1cc(NC(=O)CCc2nnc3ccc(N4CCN(c5cccc(OC)c5)CC4)nn23)cc(OC)c1 | / | 5.3% | 3.29µM* | 2.4% | /
CSc1nc(Oc2ccc(Cl)cc2)c2sccc2n1 | / | 1.2% | 9.28µM* | ? | -10.0%
N#Cc1nc(-c2ccc(OCc3ccccc3Cl)cc2)oc1N1CCC(C(N)=O)CC1 | -21.9% | / | / | / | -20.3%
CCCCN(C)CCNC(=O)CCNC(=O)Cn1ccc2ccccc2c1=O | -3.5% | -12.9% | 8.2% | 4.8% | -4.6%
COc1cc2c(C(=O)N3CCN(C)CC3)c(C)n(-c3ccccc3)c2cc1Br | / | 1.9% | 1.47µM* | 4.65µM* | /
CCC(=O)N1CCc2cc(S(=O)(=O)CCC(=O)N3CCN(c4cc(C)ccc4C)CC3)ccc21 | -2.2% | / | / | / | -1.8%
